Reference: the supplement of paper PMC6555819

tested on: VDR:RXRa (NR concentration 270 nM, RXRa partner concentration 90 nM); experiment: PBM binding z-score (relative to random genomic background probes); higher = stronger binding; sequences stand for … in GC…GCGATTGACAGCGTAGAATGAAGG
Method: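 Protein-binding microarray (Agilent 4x180K custom design, double-stranded 60-nt probes: 5' GC cap, 34-nt variable region, 24-nt constant primer region; full probe sequence given). Purified or IVT nuclear receptor:RXRα heterodimers (3:1 NR:RXRα, mostly 270:90 nM) or homodimers were incubated for 1 h in PBS with 2% milk and no ligand, then detected with Alexa488 antibodies. Fluorescence from o1-orientation probes (~5 replicates averaged) was converted to z-scores against 500 random hg19 background probes. Variable regions are seed direct-repeat (DR0–DR5) sites, all their single-nucleotide variants and half-site ablations.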

Sequence | PBM binding z-score
GCTTACGGTTCAAAGGTTATAGCATGAATAGAAT | 4.41
AGTATTAGTTGACTTAGGGCAACCGATACGACGC | 0.573
TCTAGTTGGTTAAAGGTCACACACTCGAAATGCG | 4.86
CACACTAGGTCAAGGTCAAAGTCGGTTTGTGCCA | 5.17
ACTAGCAGGCCAAGGGTAACTCAAGATTAGTCCG | -0.166
ACTAGTTGGTCAGCTGAGGTCACTCACAATTCGG | 3.95
TTACCAAGGTGACGGTCGTTGATCCCTCTGTAGA | 0.0426
TCATATAGGTAAACAAGTGAAAGTCCGTAAGTTA | 1.09
TCTTGTAGTTCAATAGAGGTTAAGAAAGTGCGCT | 3.41
ATCTCTAGGTATAGTTCAGTGAAAGATCGATAGA | 1.04
TCGAGTAGGTTAGTCGGGGTATTCAGCCAACATA | 0.453
CGTACTAGGTCATTGACAGGACAGTGAATAGTAA | 2.09
CCTACTGGGCCAAAAAGGTCGTTGATGCCGATAA | 2.79
CTCGAAAGGTCGGTTGAGGTGAGCATACGGATAA | 2.26
TTACCAAGGTGAGCTGAGGACGTTGATCCAACTC | 0.98
TCGAGTAGGTTAGGTGCATTCAGAATGGCGTCGA | 0.44
ATATGTAGGTTATCGGGTCAGTCAGTTTGCGCAT | 4.27
TTACCAAGGTGAAGCTCGTTGATCCCTCTGTAGA | -0.103
TAGCTTAGGTCAGATCGGGCCAGTATACGCTATA | 0.872
ATCTCTAGGTAACCAAGTTCGGTGAATGCCGAAC | 1.83

Sequence | PBM binding z-score
CAGCTTAGGTCAGGGCCAGTATAGGAGGAACGTT | 0.513
CATCCAAGGTCATAGGAGGTCAGTGAAGACAGAT | 6.74
ACTTGCGGGTCAACGAGGTTATAGCACGCGTATA | 7.55
AGTCAAAGTTCACTAGGTAAGGTAAGATTCAGCT | 3.96
GCAGACAGGTGAAACGCAGGTAGCTCAGGGTGGC | -0.649
ATTTCTAGGTAAAGATAGTTCAGTGAATGCAAAT | 1.18
TCTTGTAGATCAACAGTAGGTTAAGAAAGATCGA | 0.333
ACAGACAGGTGAAGAAGGTAACTCAGGCTATCAT | 0.439
GTACCAAGGTGAATAGGTCATTGATGAGTAGGCG | 2.24
CAAACTAGGTCAAGATCAAAGTCGGTTTGTGCCA | 1.52
ATATGTAGGTTAGCTGGGGTCATTCGGACTAGGC | 6.4
TCGAGGAGGTTAGGGGCATTCAGAATGGCGTCGA | 1.03
CCTGCTAGGTCATGGTCTGCTAATCTACAGTATG | 1.58
CCTTACCGGTCACGAGGTTATAGCACGACGAGCG | 2.17
ACTTACGGGTCAATGAGGTTATAGCACGCGTATA | 7.74
ATATGTTGGTTAGCTGGGGTCATTCAGACTAGGC | 5.16
CAGCCTAGGTCAGGGCCAGAATAGGAGGAACGTT | 0.0945
TTAACAAGGTGAAGGTCGTTGATCCCTCTGTAGA | 1.35
ATCTCTAGGTAAAGATATTTCAGTGAATGCAAAT | 0.441
AGAATGAAGTTAAGATCAGGGAAACAGAATACAT | -0.31
